Reference: PubChem BioAssay (NCI)
Compounds without any hit were thinned out: in the full panel of roughly 83,000, 20% have a hit.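 Cell lines were cultured in 96-well plates, exposed to a single compound concentration, and assessed for percent growth 48 hours later.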 Calls of active or inactive are those of the source. Rule for the calls: active = growth percent below 10; inactive = the rest.

Columns and labels:
Test in all cases: NCI-60 one-dose screen, 48 h (100 = growth as untreated, 0 = no growth, -100 = all killed)
Details in all cases: 10 µM unless noted
T-47D breast = test system: T-47D breast
BT-549 breast = test system: BT-549 breast
MDA-MB-435 melanoma = test system: MDA-MB-435 melanoma
SW-620 colon = test system: SW-620 colon
MCF7 breast = test system: MCF7 breast
HCT-116 colon = test system: HCT-116 colon
HCC-2998 colon = test system: HCC-2998 colon
KM12 colon = test system: KM12 colon

Measured: growth

N#CC1C(C#N)C2c3ccccc3C=CN2C1C(=O)c1ccc(Br)cc1 (stereo not drawn)
inactive: T-47D breast 91.8% | BT-549 breast 103% | MDA-MB-435 melanoma 100% | SW-620 colon 99.2% | MCF7 breast 92.5% | HCT-116 colon 87.7% | HCC-2998 colon 112% | KM12 colon 99.2%

CCCCN1C=CCN(CCCC)C1
active: T-47D breast 6.14% | MDA-MB-435 melanoma 6.59%
inactive: BT-549 breast 56.9% | SW-620 colon 73.4% | MCF7 breast 32.5% | HCT-116 colon 34% | HCC-2998 colon 46.2% | KM12 colon 22.9%

CC(=O)N1c2ccccc2NC2=C(C(=O)NC2(C)C)C1c1ccco1 (stereo not drawn)
active: MDA-MB-435 melanoma -19.1%
inactive: T-47D breast 110% | BT-549 breast 86% | SW-620 colon 81.1% | MCF7 breast 37.9% | HCT-116 colon 87.8% | HCC-2998 colon 88.1% | KM12 colon 51.2%

COC(=O)CNC(=O)[C@]12CCC(C)(C)C[C@H]1C1=CC[C@@H]3[C@@]4(C)Cc5c([nH]c6ccccc56)C(C)(C)[C@@H]4CC[C@@]3(C)[C@]1(C)CC2
inactive: T-47D breast 57.1% | BT-549 breast 102% | MDA-MB-435 melanoma 97.8% | SW-620 colon 88.8% | MCF7 breast 79.9% | HCT-116 colon 95% | HCC-2998 colon 103% | KM12 colon 92.3%

N#C/C(=C\c1ccc(C(F)(F)F)cc1)c1cc2ccccc2[nH]1
inactive: T-47D breast 89.8% | BT-549 breast 94.1% | MDA-MB-435 melanoma 97.1% | SW-620 colon 100% | MCF7 breast 77.4% | HCT-116 colon 94.9% | HCC-2998 colon 116% | KM12 colon 97.7%

CCCOc1ccc(/C=N/Nc2cc(C)nc3ccc(Cl)cc23)cc1
active: MDA-MB-435 melanoma -40.4% | SW-620 colon -75.5% | MCF7 breast -20.5% | HCT-116 colon -74.8% | HCC-2998 colon -39.9%
inactive: T-47D breast 45.9% | BT-549 breast 102% | KM12 colon 16.5%

O=C(CSc1nc2sc3c(c2c(=O)n1-c1ccc(Cl)cc1)CCCC3)Nc1nc(-c2cccc(Br)c2)cs1
inactive: T-47D breast 76.9% | BT-549 breast 92.1% | MDA-MB-435 melanoma 97.5% | SW-620 colon 78.9% | MCF7 breast 87.4% | HCT-116 colon 81.6% | HCC-2998 colon 107% | KM12 colon 83.8%

O=C(/C=C/c1c(-c2ccc(Cl)cc2)nn(-c2ccccc2)c1C(F)(F)F)c1ccc(Cl)cc1
inactive: T-47D breast 64.8% | BT-549 breast 97.4% | MDA-MB-435 melanoma 97.9% | SW-620 colon 104% | MCF7 breast 61.8% | HCT-116 colon 63.4% | HCC-2998 colon 103% | KM12 colon 84.8%

COC(=O)C1=C(C(=O)ON)[C@@H]2C=C[C@@]1([C@@H](Cc1ccccc1)Nc1ccccc1)O2
inactive: BT-549 breast 118% | MDA-MB-435 melanoma 101% | MCF7 breast 90.8% | HCC-2998 colon 93.6% | KM12 colon 96.5%
active: T-47D breast -35.9% | SW-620 colon -71.2% | HCT-116 colon -77.7%

O=C(Nc1ccc(NC(=O)c2cc(=O)[nH]c3ccccc23)cc1)Nc1cccc(Cl)c1
active: KM12 colon -55.9%
inactive: T-47D breast 68.6% | BT-549 breast 79% | MDA-MB-435 melanoma 97% | SW-620 colon 89.9% | MCF7 breast 76% | HCT-116 colon 82% | HCC-2998 colon 83.6%

Cc1cc2nc3c4cc([N+](=O)[O-])ccc4n(CCN(C)C)c3nc2cc1C
inactive: T-47D breast 10.6% | BT-549 breast 31.7%
active: MDA-MB-435 melanoma -32.2% | SW-620 colon -5.68% | MCF7 breast 4.74% | HCT-116 colon 2.59% | HCC-2998 colon -37.2% | KM12 colon 5.62%

CCNc1nc2cc(Nc3ccnc4cc(Cl)ccc34)ccc2o1
inactive: T-47D breast 66.4% | BT-549 breast 81.4% | SW-620 colon 54.9% | MCF7 breast 40.8% | HCT-116 colon 42.3% | HCC-2998 colon 68.7% | KM12 colon 38%
active: MDA-MB-435 melanoma 9.8%

COc1ccc(C(=O)c2nc3ccccc3n2CC(=O)c2ccc(F)cc2)cc1
active: MDA-MB-435 melanoma -16.4%
inactive: T-47D breast 91.6% | BT-549 breast 93.2% | SW-620 colon 46% | MCF7 breast 62.9% | HCT-116 colon 89.5% | HCC-2998 colon 65.3% | KM12 colon 56.2%

CCCCCCCC(=O)OCC/C=C/C1OC1C1OC(=O)/C=C\C=C\C(=O)N(C(C)=O)C(=O)/C=C(/C)CCC2OC2C1OC(=O)NC(C)=O (stereo not drawn)
inactive: T-47D breast 10.8% | BT-549 breast 92.5% | MDA-MB-435 melanoma 79% | SW-620 colon 83.1% | MCF7 breast 20.4% | HCC-2998 colon 72.1% | KM12 colon 44.1%
active: HCT-116 colon 3.69%

CN1C(=O)NC(c2ccc3c(c2)OCO3)C=C1c1ccccc1 (stereo not drawn)
inactive: T-47D breast 78.6% | BT-549 breast 90% | MDA-MB-435 melanoma 97.5% | SW-620 colon 78.3% | MCF7 breast 49.9% | HCT-116 colon 78% | HCC-2998 colon 110% | KM12 colon 88.2%

CCN1CCN(CCNc2nccc(-c3c(-c4cccc(OC)c4)nc4occn34)n2)S1(=O)=O
inactive: T-47D breast 76.3% | BT-549 breast 111% | MDA-MB-435 melanoma 52.2% | SW-620 colon 132% | MCF7 breast 86.1% | HCT-116 colon 99.8% | HCC-2998 colon 130% | KM12 colon 100%

COc1cc(/C=C/C(=O)c2nc3cc(F)ccc3nc2C)cc(OC)c1OC
active: HCC-2998 colon -4.35%
inactive: T-47D breast 48% | BT-549 breast 112% | MDA-MB-435 melanoma 75% | SW-620 colon 29.9% | MCF7 breast 34.1% | HCT-116 colon 44.5% | KM12 colon 36.2%

Cc1cc2c(c(C)c1Cl)C(=O)/C(=C/c1ccc(O)c(O)c1)O2
inactive: T-47D breast 90.5% | BT-549 breast 104% | MDA-MB-435 melanoma 106% | SW-620 colon 105% | MCF7 breast 89.4% | HCT-116 colon 112% | HCC-2998 colon 112% | KM12 colon 109%

O=C1Nc2cc(-c3cccc(O)c3)ccc2/C1=C/c1ccc[nH]1
active: T-47D breast -0.905% | BT-549 breast 0.113% | MDA-MB-435 melanoma 5.05% | KM12 colon 0.211%
inactive: SW-620 colon 18.9% | MCF7 breast 10.5% | HCT-116 colon 11.6% | HCC-2998 colon 14.8%

CCN(CC)CC[n+]1cc2cc(OC)c(OC)cc2c2ccc3cc4c(cc3c21)OCO4
inactive: T-47D breast 16.2% | MDA-MB-435 melanoma 24.6% | MCF7 breast 11.5% | HCC-2998 colon 18.7%
active: BT-549 breast -4.72% | SW-620 colon 9.98% | HCT-116 colon -83% | KM12 colon -82.2%

Nc1c(C(=O)Nc2ccnc3ccccc23)sc2nc3c(cc12)CN(Cc1ccccc1)CC3
inactive: T-47D breast 38.5% | BT-549 breast 30.8% | MDA-MB-435 melanoma 73.6% | SW-620 colon 95.3% | MCF7 breast 68.9% | HCT-116 colon 45% | HCC-2998 colon 103% | KM12 colon 79.7%

COc1cc(NC(C)CCCNC(=O)CCC(=O)NCCCNCCCCCCCCCCNCCCNC(=O)CCC(=O)NCCCC(C)Nc2cc(OC)cc3cccnc23)c2ncccc2c1 (stereo not drawn)
inactive: T-47D breast 28.5% [8 µM] | BT-549 breast 95.5% [8 µM] | MDA-MB-435 melanoma 75.8% [8 µM] | SW-620 colon 73.4% [8 µM] | MCF7 breast 24.3% [8 µM] | HCT-116 colon 69.4% [8 µM] | HCC-2998 colon 79.8% [8 µM] | KM12 colon 89.2% [8 µM]

CC(=O)c1ccc(NS(=O)(=O)c2cccc(C(=O)Nc3ccc(Br)cc3)c2)cc1
inactive: T-47D breast 30.6% [25 µM] | BT-549 breast 48.3% [25 µM] | MDA-MB-435 melanoma 53.4% [25 µM] | SW-620 colon 75.6% [25 µM] | MCF7 breast 60.8% [25 µM] | HCT-116 colon 48.4% [25 µM] | HCC-2998 colon 79.8% [25 µM] | KM12 colon 58.2% [25 µM]

NCCCCCCNc1cc(-c2cccc(OC(F)(F)F)c2)nc2ccc(N3CCCC3)cc12
active: T-47D breast -15.4% | MDA-MB-435 melanoma -99.8% | SW-620 colon -86.3% | MCF7 breast -72.6% | HCT-116 colon -63.3% | HCC-2998 colon -66.5% | KM12 colon -82.7%
inactive: BT-549 breast 55.7%

NS(=O)(=O)c1ccc(CCn2c(SCC(=O)c3ccc(Cl)cc3)nc3ccccc3c2=O)cc1
inactive: T-47D breast 95.3% | BT-549 breast 99% | MDA-MB-435 melanoma 102% | SW-620 colon 103% | MCF7 breast 91.8% | HCT-116 colon 97% | HCC-2998 colon 87.7% | KM12 colon 102%

O=S(=O)(NCCCNc1nccc(-c2c(-c3cccc(O)c3)nc3occn23)n1)c1ccc(Cl)cc1
inactive: T-47D breast 64.2% | BT-549 breast 102% | MDA-MB-435 melanoma 33.8% | SW-620 colon 109% | MCF7 breast 82.6% | HCT-116 colon 61.9% | HCC-2998 colon 120% | KM12 colon 86.2%

COc1ccc(C(=O)CSc2nc(-c3cc(OC)ccc3OC)cc(-c3ccc(Cl)cc3)c2C#N)cc1
inactive: T-47D breast 32.3% | BT-549 breast 10.8% | MDA-MB-435 melanoma 26% | SW-620 colon 50.7% | MCF7 breast 46.5% | HCT-116 colon 30.2% | HCC-2998 colon 78.3% | KM12 colon 48.3%

O=C(CCN1CCCC1)Nc1ccc2c(Nc3ccc(F)cc3)c3ccccc3nc2c1
active: T-47D breast 7.84% | MDA-MB-435 melanoma -94.9% | SW-620 colon -25% | MCF7 breast -19.9% | HCT-116 colon -54.2% | HCC-2998 colon -80.3% | KM12 colon 0.928%
inactive: BT-549 breast 51.2%

Cn1ccc2c1CC1CN(Cc3ccco3)C(=O)C1C2C(=O)O (stereo not drawn)
inactive: T-47D breast 98.7% | BT-549 breast 110% | MDA-MB-435 melanoma 101% | SW-620 colon 98.7% | MCF7 breast 95.7% | HCT-116 colon 104% | HCC-2998 colon 104% | KM12 colon 101%

O=C1CC(=O)OC(c2ccc([N+](=O)[O-])cc2)O1
inactive: T-47D breast 17.9% | BT-549 breast 51.4%
active: MDA-MB-435 melanoma -27.9% | SW-620 colon -42.8% | MCF7 breast 7.35% | HCT-116 colon -68.8% | HCC-2998 colon 7.55% | KM12 colon -75.3%

COC(=O)N[C@H]1CCc2c(Cl)c(OC)c(OC)c(OC)c2-c2ccc(SC)c(=O)cc21
active: BT-549 breast -4.69% | MDA-MB-435 melanoma -49.9% | HCT-116 colon 0.452% | KM12 colon 1.72%
inactive: T-47D breast 40.4% | SW-620 colon 16.1% | MCF7 breast 10.8% | HCC-2998 colon 21.5%
